Results from PubChem BioAssay AID488835 (Broad Institute, 2010).
Among all 1,400 compounds or so, about 140 (10%) were called active.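 Rule for the calls: active = Half-maximal inhibitory dose from the fit at or below ten times the top valid tested dose; inconclusive = Invalid fit, or flat curve showing 30 to 70% inhibition; inactive = the rest.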 Not all results are given here. Entries with a potency or affinity are not part of this list.

Target: Lysine-specific demethylase 4C (Homo sapiens) (UniProt Q9H3R0)
Sequence (Q9H3R0 1-420 limits assumed): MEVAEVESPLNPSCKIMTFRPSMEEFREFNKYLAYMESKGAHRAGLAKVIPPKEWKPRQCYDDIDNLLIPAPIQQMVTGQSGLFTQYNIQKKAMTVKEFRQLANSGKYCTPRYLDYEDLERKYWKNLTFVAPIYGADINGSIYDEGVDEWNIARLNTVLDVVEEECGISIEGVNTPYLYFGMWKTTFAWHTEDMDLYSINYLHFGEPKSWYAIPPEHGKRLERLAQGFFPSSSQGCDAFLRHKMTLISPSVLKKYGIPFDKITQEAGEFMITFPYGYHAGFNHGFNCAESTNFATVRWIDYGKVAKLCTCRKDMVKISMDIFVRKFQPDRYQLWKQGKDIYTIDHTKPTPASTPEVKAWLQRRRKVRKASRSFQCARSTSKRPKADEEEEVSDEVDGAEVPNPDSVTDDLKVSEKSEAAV
Experiment: inhibition of JMJD2C H3K9me3 demethylation – biochemical, DELFIA europium, cherry-picked samples, dose response (AID 488835);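 note: signal is the H3K9me2 demethylation product detected by a dimethyl-specific antibody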
Settings: GST-JMJD2C(1-420); series mostly up to 6 µM; activity change, negative = inhibition: at the top concentration

Activity change, negative = inhibition, inactive:
CCOc1ccc(N2CC(C(=O)Nc3nnc(Cc4ccc(OC)cc4)s3)CC2=O)cc1 (stereo not given) 4.76%, CCCCN1CC[C@H]2C=CC[C@@H](C(=O)Nc3ccc(OC)cc3)[C@H]2C1=O 8.42%, O=S(=O)(Nc1ccccc1)c1ccc(NS(=O)(=O)c2c(F)cccc2F)cc1 -0.423%, C[C@H](CO)N1C[C@H](C)[C@@H](CN(C)C(=O)Nc2ccc(C(F)(F)F)cc2)Oc2c(NC(=O)Nc3ccc4c(c3)OCO4)cccc2C1=O 3.68%, COc1ccc(/C=N/Nc2ncnc(Cl)c2N)cc1OC -1.24%, COc1cc(/C=N/N2C(=O)C3C4c5ccccc5C(c5ccccc54)C3C2=O)ccc1O (stereo not given) -0.389%, COc1cc(/C=N/Nc2ccccc2)ccc1OC(=O)c1cccs1 -0.0417%, O=C(O)CCCC(=O)Nc1ccc(C(=O)NCc2cccnc2)cc1 3.5%, N#CCN1CCC(c2cc(-c3ccco3)n[nH]2)CC1 -1.55% [at 1.6 µM], CS(=O)(=O)N(CC(=O)O)c1cc(Cl)cc(Cl)c1 -2.49%, COc1ccc(N2CCN(C(=O)CSc3nnc(-c4ccco4)n3C)CC2)cc1 4.94%, C[C@H](CO)N1C[C@H](C)[C@@H](CN(C)C(=O)Nc2ccccc2)Oc2c(NC(=O)c3ccncc3)cccc2C1=O 5.62%, Cc1cccc2sc(NNC(=O)c3cc(=O)c4ccccc4o3)nc12 -7.12%, CN1N=C(C(F)(F)F)CC1=O -2.45%, CSC1=NCCN1C(=O)c1cccc(C(F)(F)F)c1 -2.7%, Cn1c(=O)c(-c2ccccc2)nn2c3ccccc3nc12 7.46%, Cc1ccc(Nc2c(-c3ccccn3)nc3cc(C)ccn23)cc1 6.6%, CCOC(=O)N1CCC2(CC1)C(C#N)=C(N)OC1=C2C(=O)CC(C)(C)C1 4.68%, C[C@H](CO)N1C[C@H](C)[C@@H](CN(C)Cc2ccc(C(=O)O)cc2)Oc2c(NC(=O)c3ccncc3)cccc2C1=O 7.09%, O=C(O)Cn1cc(/C=C2/SC(=O)N(CC(=O)N3CCCCCC3)C2=O)c2ccccc21 2.27%, O=C(O)CCC(=O)Nc1nc2nc(-c3ccccc3)cc(-c3ccccc3)n2n1 0.643%, CCN(C[C@H]1N[C@@](C)(C(=O)OC)[C@H]2C(=O)N(Cc3ccccc3)C(=O)[C@@H]12)C(=O)Nc1ccc(F)cc1 -4.19%, Cc1cc(N2C(=O)C(=O)/C(=C(/O)c3ccc(F)cc3)C2c2cccc(Br)c2)no1 (stereo not given) 2.06%, COc1cccc(/C=C/C(=O)NCCc2ccc(OC)c(OC)c2)c1 -4.6%, CCc1ccc(-c2cc(C)no2)cc1S(=O)(=O)NCCc1ccc(OC)c(OC)c1 7.44%, Cc1ccccc1NS(=O)(=O)c1ccc(C(=O)NCC(c2ccco2)N(C)C)cc1 (stereo not given) -0.352%, COc1ccccc1/C=C/C(=O)Nc1ccc(N2CCOCC2)cc1 4.57%, Cc1cc(C)c2cc(C#N)c(SCC(=O)Nc3ccc4c(c3)OCO4)nc2c1 5.59%, O=C(/C=C\Nc1ccc(Cl)cn1)c1ccc(Br)cc1 -7.96%, CCCNC1=C(N(C(C)=O)c2cccc(F)c2)C(=O)c2ccccc2C1=O 3.34%, C#CCOCCOCCOCCNc1nc(N2CCN(C(=O)[C@H](CCCN=C(N)N)n3cc(C(N)[C@H](C)CC)nn3)CC2)nc(N2CCN(C(=O)[C@H](CC(N)=O)n3cc(C(N)[C@@H](C)CC)nn3)CC2)n1 (stereo not given in full) -2.68%, C#CCOCCOCCOCCNc1nc(N2CCN(C(=O)[C@H](CCCN=C(N)N)n3cc(C(N)[C@@H](C)CC)nn3)CC2)nc(N2CCN(C(=O)[C@H](CCC(=O)O)n3cc([C@@H](N)[C@H](C)CC)nn3)CC2)n1 (stereo not given in full) 4.63%, C#CCOCCOCCOCCNc1nc(N2CCN(C(=O)[C@H](CCC(=O)O)n3cc(CN)nn3)CC2)nc(N2CCN(C(=O)[C@H](CCCN=C(N)N)n3cc(C(N)[C@@H](C)CC)nn3)CC2)n1 (stereo not given in full) 76.7%, C#CCOCCOCCOCCNc1nc(N2CCOCC2)nc(N2CCN(C(=O)[C@H](CCCN=C(N)N)n3cc(C(N)[C@@H](C)CC)nn3)CC2)n1 (stereo not given in full) 5.28%, Oc1cc2ccccc2cc1-c1nnc2n1-c1ccccc1SC2 -2.47%, CC(=O)Nc1sc2c(c1CN1CCN(C)CC1)CCCC2 6.9%, COc1ccc(S(=O)(=O)N2CC(O)CC2C(=O)OCc2nc3sc(C)c(C)c3c(=O)[nH]2)cc1 (stereo not given) 1.48%, CC1CCN(C(=O)CSc2nnc(CNC(=O)c3c(F)cccc3F)o2)CC1 6.12%, CNC(=O)c1sccc1-n1cccc1 9.03%, CCOC(=O)C1(C)NC(c2cccs2)C2C(=O)N(c3ccc(OC)cc3)C(=O)C21 (stereo not given) 3.9%, Cc1ccccc1CNc1nnnn1C 5.25%, Oc1ccc(Br)cc1/C=N/Nc1nc(N2CCCCC2)nc(N2CCOCC2)n1 12.4%, O=C(N/N=C/c1ccc(O)cc1)c1cncc(Br)c1 4.32%, CN1CCC[C@H]1CCNC(=O)c1c(-c2ccsc2)sc2ccccc12 0.336%, Cn1c(=O)c2[nH]c(N3CCN(c4cccc(O)c4)CC3)nc2n(C)c1=O 2.66%, CC(OC(=O)CN1C(=O)COc2ccccc21)C(=O)NCc1ccc(F)cc1 (stereo not given) 15.5%, Cc1ccc(C(C)C)c(Oc2nnnn2-c2ccccc2)c1 0.65%, O=C(c1cc2c(s1)CCC2)N1C(=O)c2ccccc2S1(=O)=O 2.58%, O=C(Cn1cncn1)NCc1cc(F)ccc1F 2.09%, C[C@H](CO)N1C[C@H](C)[C@@H](CN(C)CC2CCCCC2)Oc2c(NC(=O)C3CC3)cccc2C1=O 4.66%, C[C@H]1CN([C@@H](C)CO)C(=O)c2cccc(NC(=O)C3CC3)c2O[C@H]1CN(C)Cc1ccncc1 1.11%, C[C@H](CO)N1C[C@H](C)[C@@H](CN(C)S(=O)(=O)c2cccs2)Oc2c(NC(=O)CCC(F)(F)F)cccc2C1=O 1.77%, Cc1ccc(NC(=O)COC(=O)CCc2c[nH]c(=O)[nH]2)cc1 9.31%, COc1cc([N+](=O)[O-])ccc1NC(=O)CSc1nccn1C 9.26%, COc1ccc(OC)c(/C=C2\SC(=S)N(Cc3cccnc3)C2=O)c1 -4.57%, O=C(N1CCN(c2ccccc2)CC1)C12CC3CC(CC(C3)C1)C2 -1.02%, CSc1nsc(SCC(=O)Nc2c(C)n(C)n(-c3ccccc3)c2=O)n1 8.05%, O=C(NNC(=O)c1ccc(SCC2CCCO2)c([N+](=O)[O-])c1)c1ccc(Cl)c([N+](=O)[O-])c1 (stereo not given) -5.03%, CCCCC(=O)NC(NC(=S)N1CCOCC1)C(Cl)(Cl)Cl (stereo not given) 2.74%, O=C(Nc1ccc(-c2nc3ncccc3o2)cc1)c1ccc(Br)o1 -4.66%, CC(C)(C)n1nc2c(c1NC(=O)c1ccc(Br)o1)CS(=O)C2 (stereo not given) 1.7%, COc1ccc(S(=O)(=O)Nc2ccc3c(c2)C(=O)N([C@H](C)CO)C[C@H](C)[C@@H](CN(C)S(=O)(=O)c2c(C)noc2C)O3)cc1 5.79%, COC(=O)CN1C(=O)[C@H]2[C@@H](/C=C/c3ccccc3)N3C(=O)CN(Cc4ccccn4)C(=O)[C@@]3(Cc3ccccc3)[C@H]2C1=O 5.78%, COC(=O)c1ccc(/C=C/c2c(-c3ccc(OC)cc3)sc3ccccc23)cc1 7.35%, COc1ccc2c(C(=O)CN3CCN(c4ccccc4)CC3)c[nH]c2c1 2.4%, Cc1noc(C)c1C(=O)Nc1ccc2ccccc2c1 3.03%, Cc1noc(C)c1NC(=O)N(C)C[C@H]1Oc2ccc(NC(=O)CCC(F)(F)F)cc2C(=O)N([C@H](C)CO)C[C@@H]1C 5.18%, Fc1ccccc1OCCCCn1cncn1 9.01%, CC(C)=CCN1CCN(Cc2cn[nH]c2C2CCCCC2)CC1CCO (stereo not given) -1.15%, O=C(C[C@H]1C/C=C/CC[C@@H](Cc2ccc(F)cc2)C(=O)O[C@@H](c2ccccc2)CNC1=O)NCCO 5.71%, CCOC(=O)C1CCN(S(=O)(=O)c2cc3c4c(c2)C(C)C(=O)N4CCC3)CC1 (stereo not given) 3.58%, CCn1nc(C(=O)NNC(=O)COc2ccc(OC)cc2)c2ccccc2c1=O -3.03%, COc1ccc(NC(=O)NCCCCc2ccccc2)c(OC)c1 -0.647%, O=c1nc(SCc2cccc(C(F)(F)F)c2)nc2ccccn12 -5.39%, Cc1cccc(NC(=S)N(CCN2CCOCC2)Cc2cc3cc4c(cc3[nH]c2=O)OCO4)c1 3.04%, CCCCn1c(=O)[nH]c(=O)c2c1nc(-c1cc(Cl)c(OC)c(OC)c1)n2C 0.72%, CNc1nc2c(c(=O)[nH]c(=O)n2C)n1CCCc1ccccc1 2.23% [at 1.6 µM], CCOC(=O)Cn1nc(C)c2c1CCCC2=O 1.44%, CCC(NS(=O)(=O)c1cccs1)c1ccc(C)cc1 (stereo not given) 3.29%, O=S1(=O)CCC(N=Nc2c(O)n(Cc3ccccc3)c3ccccc23)C1 (stereo not given) -0.825%, Cc1ccccc1Cn1c2ccccc2c2cn[nH]c(=O)c21 -0.371%, C[C@H](N)c1nnc(SCC(=O)N(C)C)o1 3.49%, COc1ccc(CCNC(=O)CSCc2n[nH]c(=O)[nH]2)cc1OC 5.01%, CCOc1ccccc1Nc1ncnc2ccccc12 6.06%, CCOC(=O)c1csc(N/N=C2\CCc3ccccc32)n1 4.71%, COc1ccc(/C=N/N=C2\CC3CCC2(C)C3(C)C)cc1O (stereo not given) 2.55%, Cc1cc(C)c(NC(=O)CS(=O)CC(=O)Nc2ccc(F)cc2F)c(C)c1 (stereo not given) 0.49% [at 1.6 µM], Cc1cccc2c1-c1sc(C(=O)Nc3cccc([N+](=O)[O-])c3C)cc1CO2 13.5%, Fc1cccc(F)c1/C=N/N1CCOCC1 -5.24%, COc1cccc(CSc2nnc(C(F)(F)F)n2Cc2ccc(F)cc2)c1 -2.62%, O=C1CCCC2=C1C(c1ccc(OS(=O)(=O)c3ccc(Cl)cc3)cc1)C1=C(CCCC1=O)O2 1.91%, O=C1c2ccc([N+](=O)[O-])cc2C(=O)N1Cc1cccnc1 7.52%, COc1ccc(CCNC(=O)c2ccc(N3CCCCS3(=O)=O)cc2)cc1OC 4.22%, O=C(NCCCN1CCCC1=O)c1cc(-c2cccnc2)nc2ccc(Cl)cc12 1.3%, CCCC(=O)NC(c1cccs1)c1cc(Cl)c2cccnc2c1O (stereo not given) -4.81%
